Consider 28 sequences from the supplement of paper PMC12645437, “Orthogonal IMiD-Degron Pairs Induce Selective Protein Degradation in Cells” (ACS Chemical Biology, 2025).

The assay deals with T1, CRBN, Q96SW2.
T1 chain: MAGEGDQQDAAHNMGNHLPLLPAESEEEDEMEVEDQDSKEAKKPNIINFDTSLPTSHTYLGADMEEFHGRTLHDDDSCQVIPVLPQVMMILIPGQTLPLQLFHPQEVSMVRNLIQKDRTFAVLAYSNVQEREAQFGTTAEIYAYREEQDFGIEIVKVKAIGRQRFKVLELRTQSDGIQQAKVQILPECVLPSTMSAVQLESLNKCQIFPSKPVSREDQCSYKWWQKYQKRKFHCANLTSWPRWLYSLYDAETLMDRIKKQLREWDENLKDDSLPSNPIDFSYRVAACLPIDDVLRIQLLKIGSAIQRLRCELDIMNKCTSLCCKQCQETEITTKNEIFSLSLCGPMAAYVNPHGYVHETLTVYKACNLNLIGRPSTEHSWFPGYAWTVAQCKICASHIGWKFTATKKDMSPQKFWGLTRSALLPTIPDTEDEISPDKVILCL
The assay is described as follows: log2 fold change of degron read counts, EGFP-low vs EGFP+ sorted cells (limma voom), compound-induced degradation; higher = more compound-induced degradation of the degron-EGFP fusion; degrons are variants of IKZF1/3 zinc finger 2; compound dose not given here. To be noted: Jurkat, 18 h.

The mark [1] stands for this setting: compound: compound 19 (5-tert-butyl-thalidomide).
The mark [2] stands for this setting: compound: compound 22 (5-morpholino-thalidomide).
[3] abbreviates: compound: compound 33 (diphenyl IMiD analogue).

Whole data set: some 8,300 sequences, median “log2 fold change of degron read counts, EGFP-low vs EGFP+ sorted cells (limma voom), compound-induced degradation” near -1.1, cut for the highest 2% near 3.2. This excerpt belongs to a sample that is enriched for the highest values.
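Also: pooled lentiviral library of zinc finger degron-EGFP fusions in mCherry-positive Jurkat cells, FACS-sorted after compound exposure, with degron abundance counted by next-generation sequencing.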

As to FYCEICGRDFTQKGNLLRHIKL [46F_47Y_49E_50I_52G_53R_54D_55F_67L_, Q9UKT9], the “log2 fold change of degron read counts” value was -2.29 under setting [1], -2.76 under setting [2], -1.95 under setting [3] and -2.67 (compound: thalidomide).
The corresponding values for FQCDQCGAQFTQKGNLLRHIKL [46F_47Q_49D_50Q_52G_53A_54Q_55F_67L_, Q9UKT9] are -2.81, -1.76, -1.35 and 0.414.
FFCEICGHMFTQKGNLLRHIKL [46F_47F_49E_50I_52G_53H_54M_55F_67L_, Q9UKT9]: the “log2 fold change of degron read counts” value under setting [1] is -1.68, the “log2 fold change of degron read counts” value under setting [2] was -2.18, the “log2 fold change of degron read counts” value under setting [3] is -1.72 and the “log2 fold change of degron read counts” value (compound: thalidomide) was -2.01.
In the case of FECNQCGAYFTQKGNLLRHIKL [46F_47E_49N_50Q_52G_53A_54Y_55F_67L_, Q9UKT9], the “log2 fold change of degron read counts” value was -2.64 under setting [1], -2.84 under setting [2], -1.48 under setting [3] and -1.4 (compound: thalidomide).
For the sequence FMCEICGHVFTQKGNLLRHIKL [46F_47M_49E_50I_52G_53H_54V_55F_67L_, Q9UKT9], the “log2 fold change of degron read counts” value reads like this: under setting [1], -2.94; under setting [2], -3.04; under setting [3], -2.18; (compound: thalidomide) -2.54.
Take FKCNICGAWFTQKGNLLRHIKL [46F_47K_49N_50I_52G_53A_54W_55F_67L_, Q9UKT9]: the “log2 fold change of degron read counts” value by setting is: under setting [1], -1.98; under setting [2], -2.92; under setting [3], -2.11; (compound: thalidomide) -1.78.
Regarding FLCPICGAPFTQKGNLLRHIKL [46F_47L_49P_50I_52G_53A_54P_55F_67L_, Q9UKT9], the “log2 fold change of degron read counts” value runs as follows: under setting [1], 2.02; under setting [2], 2.98; under setting [3], 2.65; (compound: thalidomide) 3.18.
Consider FDCPICGAPFTQKGNLLRHIKL [46F_47D_49P_50I_52G_53A_54P_55F_67L_, Q9UKT9], for which the “log2 fold change of degron read counts” value under setting [1] was determined as 2.88, the “log2 fold change of degron read counts” value under setting [2] was 1.73, the “log2 fold change of degron read counts” value under setting [3] was determined as 1.54 and the “log2 fold change of degron read counts” value (compound: thalidomide) turned out to be 2.15.
Take FYCPICGADFTQKGNLLRHIKL [46F_47Y_49P_50I_52G_53A_54D_55F_67L_, Q9UKT9]: the “log2 fold change of degron read counts” value is 1.73 under setting [1], 1.44 under setting [2], 1.25 under setting [3] and -0.522 (compound: thalidomide).
The corresponding values for FCCPICGAPFTQKGNLLRHIKL [46F_47C_49P_50I_52G_53A_54P_55F_67L_, Q9UKT9] are 3.65, 3.16, 2.16 and 2.67.
Turning to FCCPICGADFTQKGNLLRHIKL [46F_47C_49P_50I_52G_53A_54D_55F_67L_, Q9UKT9], the “log2 fold change of degron read counts” value under setting [1] was determined as 1.61, the “log2 fold change of degron read counts” value under setting [2] stood at 1.1, the “log2 fold change of degron read counts” value under setting [3] is 1.77 and the “log2 fold change of degron read counts” value (compound: thalidomide) is 1.6.
FCCNICGAPFTQKGNLLRHIKL [46F_47C_49N_50I_52G_53A_54P_55F_67L_, Q9UKT9]: the “log2 fold change of degron read counts” value is, setting by setting: under setting [1], 3.01; under setting [2], 2.73; under setting [3], 1.32; (compound: thalidomide) 1.86.
In the same order, the values of FVCPICGAPFTQKGNLLRHIKL [46F_47V_49P_50I_52G_53A_54P_55F_67L_, Q9UKT9] are 2.4, 3.68, 2.3 and 3.49.
In the same order, the values of FYCPICGAPFTQKGNLLRHIKL [46F_47Y_49P_50I_52G_53A_54P_55F_67L_, Q9UKT9] are 3.63, 3.27, 2.84 and 2.2.
For FYCPICGAKFTQKGNLLRHIKL [46F_47Y_49P_50I_52G_53A_54K_55F_67L_, Q9UKT9], the “log2 fold change of degron read counts” value under setting [1] worked out at 2.61, the “log2 fold change of degron read counts” value under setting [2] was 3.07, the “log2 fold change of degron read counts” value under setting [3] was determined as 1.08 and the “log2 fold change of degron read counts” value (compound: thalidomide) stood at 0.503.
For FCCDICGAMFTQKGNLLRHIKL [46F_47C_49D_50I_52G_53A_54M_55F_67L_, Q9UKT9], the “log2 fold change of degron read counts” value reads like this: under setting [1], 0.674; under setting [2], 0.00358; under setting [3], 0.721; (compound: thalidomide) -0.808.
As for FWCNVCGACFTQKGNLLRHIKL [46F_47W_49N_50V_52G_53A_54C_55F_67L_, Q9UKT9], the “log2 fold change of degron read counts” value reads like this: under setting [1], 1.84; under setting [2], 2.89; under setting [3], 1.57; (compound: thalidomide) -0.431.
Take FYCNQCGHAFTQKGNLLRHIKL [46F_47Y_49N_50Q_52G_53H_54A_55F_67L_, Q9UKT9]: the “log2 fold change of degron read counts” value is -2.34 under setting [1], -2.37 under setting [2], -2.98 under setting [3] and -2.66 (compound: thalidomide).
In the same order, the values of FLCDICGASFTQKGNLLRHIKL [46F_47L_49D_50I_52G_53A_54S_55F_67L_, Q9UKT9] are 0.329, -1.41, 0.103 and -0.525.
Regarding FNCDICGAEFTQKGNLLRHIKL [46F_47N_49D_50I_52G_53A_54E_55F_67L_, Q9UKT9], the “log2 fold change of degron read counts” value is, setting by setting: under setting [1], 0.228; under setting [2], -1.87; under setting [3], -2.21; (compound: thalidomide) -2.45.
Consider FECEICGHGFTQKGNLLRHIKL [46F_47E_49E_50I_52G_53H_54G_55F_67L_, Q9UKT9], for which the “log2 fold change of degron read counts” value is, setting by setting: under setting [1], -3.39; under setting [2], -3.7; under setting [3], -2.59; (compound: thalidomide) -2.45.
The corresponding values for FTCEICGRLFTQKGNLLRHIKL [46F_47T_49E_50I_52G_53R_54L_55F_67L_, Q9UKT9] are -2.87, -2.3, -0.938 and -0.343.
LWCNQCGFPCTQKGNLLRHIKL [46L_47W_49N_50Q_52G_53F_54P_55C_67L_, Q9UKT9]: the “log2 fold change of degron read counts” value by setting is: under setting [1], -0.74; under setting [2], -1.09; under setting [3], -1.33; (compound: thalidomide) -1.27.
For FYCPQCGAWFTQKGNLLRHIKL [46F_47Y_49P_50Q_52G_53A_54W_55F_67L_, Q9UKT9], the “log2 fold change of degron read counts” value by setting is: under setting [1], -0.595; under setting [2], -1.07; under setting [3], -0.405; (compound: thalidomide) -1.33.
The corresponding values for FECNVCGAHFTQKGNLLRHIKL [46F_47E_49N_50V_52G_53A_54H_55F_67L_, Q9UKT9] are -2.58, -2.72, -0.566 and -0.594.
The corresponding values for FLCDVCGACFTQKGNLLRHIKL [46F_47L_49D_50V_52G_53A_54C_55F_67L_, Q9UKT9] are -1.03, -2.05, 0.211 and -0.875.
As to FWCPICGREFTQKGNLLRHIKL [46F_47W_49P_50I_52G_53R_54E_55F_67L_, Q9UKT9], the “log2 fold change of degron read counts” value is 0.147 under setting [1], -0.132 under setting [2], 1.23 under setting [3] and -0.495 (compound: thalidomide).
In the same order, the values of FLCPVCGAGFTQKGNLLRHIKL [46F_47L_49P_50V_52G_53A_54G_55F_67L_, Q9UKT9] are 1.38, 0.0992, 1.5 and 0.959.
